Results published in PubChem BioAssay (NCATS).
Inconclusive results are not listed. Entries that show only a call come without a potency. Unmarked numbers belong to inactive results. Activity calls are given as the source filed them. The call rests on the fitted dose curve; in most records, active means well fitted inhibition curve with a large enough effect; inconclusive means small, poorly fitted or top-dose-only effect; inactive means no such curve, though single readings can be large or run the other way.

Key:
[1] = system: Zika virus NS2B-NS3 protease (unlinked complex); assay: Primary screen GU Rhodamine qHTS for Zika virus inhibitors: Unlinked NS2B-NS3 protease assay (AID 1347159); further: nearly all actives have a fitted effect of over 60% in size
Outline: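 Noncovalent NS2B hydrophilic domain/NS3 protease complex (25 nM final) in 10 mM Tris-HCl pH 8.0, 0.01% Tween 20, preincubated 15 min with compounds (up to 114 microM), then 1.5 microM Rhodamine110 substrate. Fluorescence change over 15 min fitted to 4-parameter Hill.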

[2] = system: Zika virus NS2B-NS3 protease (linked construct); assay: Primary screen NINDS Rhodamine qHTS for Zika virus inhibitors (AID 1347160); further: nearly all actives have a fitted effect of over 55% in size
Outline: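 Purified NS2B-NS3 protease with the NS2B hydrophilic domain joined by a flexible linker (25 nM) in 10 mM Tris-HCl pH 8.0, 0.01% Tween 20, preincubated 15 min at RT with compound; Rhodamine110 peptide substrate 1.5 µM; fluorescence change over 15 min; 4-parameter Hill fit.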

Structure (SMILES): Cc1[nH]nc(C(F)(F)F)c1Cc1sc2c(c1C(=O)N1C[C@](C)(O)CO1)c(=O)n(C)c(=O)n2C(C)C
- Potency [1]: inactive
- Potency [2]: inactive

Structure (SMILES): CC(=O)O[C@@](C)(C(=O)/C=C/C(C)(C)O)[C@H]1[C@H](O)C[C@@]2(C)[C@@H]3CC=C4[C@@H](C=C(O)C(=O)C4(C)C)[C@]3(C)C(=O)C[C@]12C
- Potency [1]: inactive
- Potency [2]: inactive

Structure (SMILES): CC(C)C(CO)Nc1nc(Nc2ccc(C(=O)O)c(Cl)c2)c2ncn(C(C)C)c2n1 (stereo not drawn)
- Potency [1]: inactive
- Potency [2]: inactive

Structure (SMILES): CC1OC(OC2C(OC3C(O[C@H]4CC[C@@]5(C)C(CC[C@]6(C)C5C(=O)C=C5C7CC(C)(C)CC(O)[C@]7(C)CC[C@]56C)C4(C)C)OC(C(=O)O)C(O)C3O)OCC(O)C2O)C(O)C(O)C1O (stereo partly drawn)
- Potency [1]: inactive
- Potency [2]: inactive

Structure (SMILES): O=C(c1cn(Cc2cncn2Cc2ccc(Br)cc2)cc1-c1cccc2ccccc12)N1CCOCC1
- Potency [1]: inactive
- Potency [2]: inactive

Structure (SMILES): CC(C)(C)c1ccc(S(=O)(=O)NCc2ccc(C(=O)Nc3cccnc3)cc2)cc1
- Potency [1]: inactive
- Potency [2]: inactive

Structure (SMILES): CC1(C)CCC2(C(=O)OC3OCC(O)C(O)C3O)CCC3(C)C(=CCC4C5(C)CC(O)C(OC6OC(COC7OCC(O)C(O)C7O)C(O)C(O)C6O)C(C)(C)C5CCC43C)C2C1 (stereo not drawn)
- Potency [1]: inactive
- Potency [2]: inactive

Structure (SMILES): COc1ccc(-c2cnc(-c3cccc4c3-c3ccccc3C4=O)o2)cc1
- Potency [1]: inactive
- Potency [2]: inactive

Structure (SMILES): O=C1CC2(CCCC2)[C@H](O)C(=O)N1CCCCN1CCN(c2ncccn2)CC1
- Potency [1]: inactive
- Potency [2]: inactive

Structure (SMILES): COc1c2c(c(C)c3c1C(=O)OC3)OC1(C)CC(O)C(C(C)(C)O)C(C)(CCC(=O)O)C1C2 (stereo not drawn)
- Potency [1]: inactive
- Potency [2]: inactive

Structure (SMILES): Cc1ccc(C(=O)N(CCCN)C(c2nc3cc(Cl)ccc3c(=O)n2Cc2ccccc2)C(C)C)cc1 (stereo not drawn)
- Potency [1]: inactive
- Potency [2]: inactive

Structure (SMILES): COC(=O)Cc1cc2c(c([N+](=O)[O-])c1)N(C(=O)CC[C@H](N)C(=O)O)CC2
- Potency [1]: inactive
- Potency [2]: inactive

Structure (SMILES): CC12CCC(C(OC3OC(COC4OCC(O)(CO)C4O)C(O)C(O)C3O)C1)C(C)(C)O2 (stereo not drawn)
- Potency [1]: inactive
- Potency [2]: inactive

Structure (SMILES): C[C@H](O)[C@H](O)/C=C/c1cccc(O)c1CO
- Potency [1]: inactive
- Potency [2]: inactive

Structure (SMILES): CC1(C)CC[C@]2(C(=O)O[C@@H]3O[C@H](CO[C@@H]4O[C@H](CO)[C@@H](O)[C@H](O)[C@H]4O[C@@H]4O[C@H](CO)[C@H](O)[C@H](O)[C@H]4O)[C@@H](O)[C@H](O[C@@H]4O[C@H](CO)[C@@H](O)[C@H](O)[C@H]4O)[C@H]3O)CC[C@]3(C)C(=CCC4[C@@]5(C)CC[C@H](O[C@@H]6OC[C@@H](O)[C@H](O)[C@H]6O)[C@@](C)(C(=O)O)C5CC[C@]43C)[C@@H]2C1 (stereo partly drawn)
- activity change, negative = inhibition [1]: 20.2% [at 19.1 µM]
- activity change, negative = inhibition [2]: -4.93% [at 10.7 µM]

Structure (SMILES): O=C(CC(c1ccccc1)c1ccccc1)N1CCN(C(c2ccccc2)c2ccccc2)CC1
- Potency [1]: inactive
- Potency [2]: inactive

Structure (SMILES): C[C@@H]1C(=O)O[C@H]2[C@@H](O)C34[C@H]5C[C@@H](C(C)(C)C)C36[C@@H](OC(=O)[C@@H]6O)O[C@@]4(C(=O)O5)[C@@]12O (stereo partly drawn)
- Potency [1]: inactive
- Potency [2]: inactive

Structure (SMILES): C[C@@H]1O[C@@H](O[C@H]2[C@H](OC(=O)[C@]34CCC(C)(C)C[C@H]3C3=CCC5[C@@]6(C)C[C@H](O)[C@H](O[C@@H]7O[C@H](CO)[C@@H](O)[C@H](O)[C@H]7O)[C@@](C)(CO)C6[C@H](O)C[C@@]5(C)[C@]3(C)C[C@H]4O)OC[C@H](O)[C@@H]2O)[C@H](O)[C@H](O)[C@H]1O[C@@H]1OC[C@@H](O)[C@H](O[C@H]2OC[C@](O)(CO)[C@H]2O)[C@H]1O (stereo partly drawn)
- activity change, negative = inhibition [1]: 7.01% [at 19.1 µM]
- activity change, negative = inhibition [2]: 18.3% [at 10.7 µM]

Structure (SMILES): COc1ccc(C2COc3cc(O)ccc3C2)c(O)c1 (stereo not drawn)
- Potency [1]: inactive
- Potency [2]: inactive

Structure (SMILES): CC(=O)OC1C(c2ccccc2)CCC(c2ccccc2)C1OC(C)=O (stereo not drawn)
- Potency [1]: inactive
- Potency [2]: inactive

Structure (SMILES): Cc1c(NC(=O)c2cc(C(N)=O)nc3cc(F)ccc23)c(C(F)(F)F)nn1Cc1ccc(C#N)cc1
- Potency [1]: inactive
- Potency [2]: inactive

Structure (SMILES): CNC(=O)c1ccccc1Nc1nc(Nc2ccc3c(c2OC)CCC[C@@H](N2CCN(CCO)CC2)C3)ncc1Cl
- Potency [1]: inactive
- Potency [2]: inactive

Structure (SMILES): COc1ccc(-c2c(-c3cc(C(=O)O)ccn3)ncn2C)cc1
- Potency [1]: inactive
- Potency [2]: inactive

Structure (SMILES): O=C(c1ccc(/C=C/c2n[nH]c3ccccc23)cc1)N1CCNCC1
- Potency [1]: inactive
- Potency [2]: inactive

Structure (SMILES): COc1ccc2cc(C(C)C(=O)Oc3ccc(C(N)=S)cc3)ccc2c1 (stereo not drawn)
- Potency [1]: inactive
- Potency [2]: inactive

Structure (SMILES): CC1CC(=O)C2=C(CCC3(O)C(O)c4c(O)cccc4C(=O)C23O)C1 (stereo not drawn)
- Potency [1]: inactive
- Potency [2]: inactive

Structure (SMILES): NCc1c[nH]c(=S)n1[C@@H]1CCc2c(F)cc(F)cc2C1
- Potency [1]: inactive
- Potency [2]: inactive

Structure (SMILES): Cc1ncc(CCCN(C)C)cc1Nc1ncc2c(n1)-c1ccc(C(F)(F)F)cc1NC(=S)C2
- Potency [1]: inactive
- Potency [2]: inactive

Structure (SMILES): COc1cc(/C=C/C(=O)O[C@H]2[C@H](O)[C@@H](CO)O[C@@]2(CO)O[C@H]2O[C@H](CO)[C@@H](O)[C@H](O)[C@H]2O)ccc1O
- Potency [1]: inactive
- Potency [2]: inactive
